# Bioassay records (PubChem BioAssay)
# Shown are actives, neighbours in structure and some others; about 2.6% of the full set was active somewhere.
# Giardia kill – kills Giardia lamblia. Giardia lamblia trophozoite viability. activity change, % at 7.66 µM, hits read low. 340,000 tested, 0.15% active; in the data active means activity change below about -80%; inconclusive means between about -30% and that limit;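 further: parasites exposed to compound for two days anaerobically before the ATP read; on the % scale 0 is the no-effect control and ±100 the full control effect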
#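 Each well holds 100 Giardia trophozoites and compound. After two days (48 hrs) at 37 deg C in anaerobic conditions, ATP is quantified by luminescence.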
# ATXN viability – reduces viability in counter-screen for ATXN expression inhibitors. S2 cells (HEK-293 line with an ATXN2-luciferase reporter) viability, CellTiter-Fluor protease fluorescence, 24 h. Potency, µM (highest dose often 56.7 µM), most hits filed as cytotoxic. 400,000 tested, 0.49% active. AID 651635; further: potency means the concentration at half of the fitted maximal effect; nearly all actives have a fitted effect of over 40% in size
# TGFb SMAD3 inh – blocks TGF-b signaling; HepG2 CAGA-GFP TGF-b/SMAD3 reporter, GFP fluorescence, 18 h; TGF-beta stimulated, 500 pg/mL final; Potency, µM (top dose mostly 46.1 µM), for inactives: at the highest dose activity, negative = inhibition, most hits filed as inhibitors; 410,000 tested, 1.2% active; AID 588855; further: potency means the concentration at half of the fitted maximal effect; on the % scale 0 is the no-effect control and ±100 the full control effect; nearly all actives have a fitted effect of over 65% in size
#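 Cell-based qHTS in HEPG2 carrying a CAGA-GFP Smad reporter; compounds added before 500 pg/mL final TGF-beta, 18 h incubation at 37 degrees C, GFP fluorescence quantified per cell by imaging cytometry.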
# HepG2 viability – counter-screen for TGF-b inhibitors: cytotoxicity in HepG2 cells; AID 588856; 410,000 tested, 0.76% active; Potency, µM (doses to about 46.1 µM), for inactives: at the highest dose activity change, negative = cytotoxicity, most hits filed as cytotoxic; HepG2 CAGA-GFP viability, ATP luminescence, 18 h; further: potency means the concentration at half of the fitted maximal effect
#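 CellTiter-Glo luminescence gave cytotoxicity after 18 hours at 37 degrees C. The cells were HepG2 CAGA-GFP in 1% FBS DMEM, stimulated with 500 pg/mL TGF-beta after compound addition. %Activity was normalised to no-cell wells (complete cell-killing) and DMSO (no toxicity), and curves were fitted and classified.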
# uPA surface inh – inhibitors of cell surface uPA generation. cell surface uPA generation assay, qHTS. Potency, µM (top dose mostly 38.3 µM), inactives show at the highest dose activity change, negative = inhibition, most hits filed as inhibitors. 330,000 tested, 0.31% active. AID 540303; active means well fitted inhibition curve with a large enough effect; inconclusive means small, poorly fitted or top-dose-only effect; inactive means no such curve, though single readings can be large or run the other way; tested in mouse RAW 264.7 cells; further: potency means the concentration at half of the fitted maximal effect; on the % scale 0 is the no-effect control and ±100 the full control effect; nearly all actives have a fitted effect of over 55% in size
# ATXN2 expr inh – reduces ATXN2 reporter expression in HEK-293 cells; HEK-293 ATXN2-luciferase reporter, luminescence, 24 h; Potency, µM (titrated, usually from 57 µM), for the others: at the highest dose activity change, negative = inhibition, actives largely listed as inhibitors; 360,000 tested, 0.72% active; further: potency means the concentration at half of the fitted maximal effect; on the % scale 0 is the no-effect control and ±100 the full control effect; nearly all actives have a fitted effect of over 55% in size
#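 qHTS (up to 57 uM final) was run with 24 h compound exposure of reporter cells at 37 °C. Each well was multiplexed: SteadyGlo luminescence measured ATXN2-luciferase expression after a fluorogenic Gly-Phe-AFC viability readout (25 uM final).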
# * marks the source's active call; other numbers are inactive results; i = inactive; ? = inconclusive; · = no result shown; [ ] = remark or other dose. Unless noted, the call rests on the fitted dose curve; in most records, active means well fitted curve in the direction sought with a large enough effect; inconclusive means small, poorly fitted or top-dose-only effect, or another doubt; inactive means no such curve, though single readings can be large; an effect the other way counts as inactive or inconclusive.
SMILES,Giardia kill,ATXN viability,TGFb SMAD3 inh,HepG2 viability,uPA surface inh,ATXN2 expr inh
CN(C)c1ccc(C2CCc3ccccc3N2C(=O)c2ccccc2)cc1 (stereo not given),·,·,-12%,-19%,·,·
COc1ccc(NC(=O)c2c(NCc3sccc3C)sc3c2CCCCC3)c(OC)c1,·,·,?,-18%,·,?
Cn1ccnc1Sc1cc(NCCCO)c([N+](=O)[O-])c2nonc12,-10,?,?,-26%,-7%,?
Cc1sc(NC(=O)CCl)c(C(=O)c2ccccc2)c1C,5,?,?,13µM*,-12%,?
CCOC(=O)c1ccc(NC(=O)c2c(NCc3cc(OC)ccc3OC)sc3c2CCC3)cc1,·,?,-25%,-30%,·,0%
C=CC(C)(C)c1c(O)c(CC=C(C)C)c(O)c2c(=O)c3ccc(O)c(O)c3oc12,-7,28µM*,11µM*,14µM*,11µM*,?
O=C(Cn1cncn1)N1CCOc2ccc(CN3CCN(c4ccccc4)CC3)cc2C1,·,i,·,·,·,·
CCOC(=O)c1c(C)[nH]c(CCC(=O)NCCCN2CCN(c3ccccc3F)CC2)c1C,·,·,?,-34%,·,·
COC(=O)c1ccc(NC(=O)c2nc(S(=O)(=O)Cc3cccc(C)c3)ncc2Cl)cc1,9,28µM*,?,22µM*,-3%,?
C=CCC[C@H](Cc1ccc(F)cc1)C(=O)OC[C@H](Cc1c[nH]c2ccccc12)NC(=O)[C@H](CC=C)CC(=O)N[C@H](CO)Cc1ccccc1,0,?,-19%,-7%,6%,-9%
O=C(Nc1ccc(N2CCN(C(=O)c3ccco3)CC2)c(Cl)c1)c1cccnc1,?,i,-1%,3%,1%,-12%
CN(C)c1ccc(N=Nc2ccnc3ccccc23)cc1,·,·,8%,16%,·,·
Cc1cc2c(F)c(Oc3ncnn4cc(OC[C@@H](C)O)c(C)c34)ccc2[nH]1,·,·,·,·,·,51%
COc1cc(NC(=O)CCS(=O)(=O)c2nc(-c3cccs3)cc(C(F)(F)F)n2)cc(OC)c1OC,·,·,13µM*,11µM*,·,·
CCc1nc2ccc(C(=O)Nc3cc(-c4ccccc4)ccc3OC)cn2c1N(CC)CCN(C)C,·,·,?,14µM*,·,?
CCOC(=O)Nc1ccc2c(c1)N(C(=O)CCN(CC)CC)c1ccccc1S2=O (stereo not given),-6,?,14µM*,-95%,17%,14%
Cc1ccc(NCC(=O)N/N=C\c2ccc([N+](=O)[O-])o2)cc1,-106*,i,11µM*,13µM*,?,-25%
O=C(CC1OCC2CCCN2C1=O)Nc1ccc([N+](=O)[O-])cc1 (stereo not given),13,?,5%,-1%,0%,-3%
COc1cc(OC)c(C=CS(=O)(=O)Cc2ccc(OC)c(NCC(=O)O)c2)c(OC)c1,·,·,·,·,·,-2%
Cc1ccc2c(c1)C1CN(C)CCC1N2S(=O)(=O)c1ccc(C#N)cc1 (stereo not given),3,?,12%,-30%,-23%,·
CCc1ccc(-c2[nH]nc3nc(-c4ccc(OC)cc4)cc(C(=O)NCCc4ccc(OC)c(OC)c4)c23)cc1,·,i,10µM*,-62%,·,?
COC1=C(Nc2ccc(OC)cc2)C(=O)C(OC)=C(Nc2ccc(OC)cc2)C1=O,-7,i,9%,3%,3%,-10%
C=CCN(CC=C)c1ccc(/C=C/c2ccnc3ccccc23)cc1,·,·,?,-39%,·,·
O=C(NCCn1cc(SCc2ccccc2F)c2ccccc21)c1cccs1,·,?,10µM*,-29%,·,?
CC(NC(=O)c1ccco1)c1nnc2n1CCN(Cc1ccc(Cl)cc1)CC2 (stereo not given),·,i,·,·,·,·
SMILES,Giardia kill,ATXN viability,TGFb SMAD3 inh,HepG2 viability,uPA surface inh,ATXN2 expr inh
CN(CCC#N)c1ccc(/C=C(\C#N)c2ccccn2)cc1,?,i,3%,-43%,2.5µM*,-25%
Cc1ccc(NC(=O)C2CCN(c3nnc(C)c4c(C)n(-c5ccccc5)nc34)CC2)cc1Cl,·,i,?,8%,·,2%
CN(C)c1ccc(-c2nnc(SCC(=O)NCc3ccco3)n2C)cc1,·,·,-4%,-14%,·,·
COC1=C(Nc2ccc(O)cc2)C(=O)c2ccccc2C1=O,-15,?,?,-84%,-7%,-17%
CCc1ccc(CNC(=O)c2ccc3c(Cl)c4c(nc3c2)CCCC4)cc1,·,i,0%,6%,·,1%
Cc1ccc(C(=O)Nc2cccc(-c3nc(CNC(=O)C4(C)CC4)c(C)o3)c2)s1,·,i,·,·,·,·
COc1ccc(C2CC(c3ccc(Cl)cc3)=NN2c2ccc(S(N)(=O)=O)cc2)cc1 (stereo not given),-8,·,?,18µM*,?,0%
Cc1c(Cl)cccc1NC(=S)N=Nc1c(O)n(CN2CCOCC2)c2ccccc12,-14,?,5µM*,-27%,-17%,?
c1ccc(-c2nc(-c3ccccn3)nc(-c3ccccn3)n2)nc1,-5,?,-27%,-44%,-10%,?
CN(C)CC(C)(O)c1ccc2c(c1)CN(Cc1cccn1-c1cccnc1)CCO2 (stereo not given),·,i,·,·,·,·
O=C(Cn1ncc(Cl)c(Cl)c1=O)c1ccc(Cl)cc1,10,?,?,18µM*,-7%,?
O=C(CCOCCOCCOCCOCCC(=O)Nc1c(I)cc(I)c(C(=O)O)c1I)Nc1c(I)cc(I)c(C(=O)O)c1I,·,i,·,·,·,6%
Cc1ccccc1Nc1sc(C(=O)c2ccc(F)cc2)c(N)c1C(=O)NCCc1ccccc1,·,?,?,13µM*,·,-29%
CO/N=C(\C(=O)N[C@@H]1C(=O)N2C(C(=O)O)=C(CSc3nc(=O)c(O)nn3C)CS[C@H]12)c1csc(N)n1,·,i,·,·,·,13%
COc1cccc2c1C1COC3C4CC(C(=O)O)C(C(C2)N13)N4C (stereo not given),1,?,?,-45%,-8%,11µM*
N#CC1C(=O)c2ccccc2C1c1ccccc1 (stereo not given),-20,?,?,14µM*,-8%,?
O=[N+]([O-])c1ccc(/C=N/Nc2nc(N3CCCC3)nc(N3CCCC3)n2)o1,-95*,?,?,-49%,-15%,-11%
CC(C)(C)C(=O)Cn1ncc(Cl)c(Cl)c1=O,18,7.9µM*,-1%,-9%,?,·
O=C(OCCC12CC3CC(CC(C3)C1)C2)c1ccc(NCc2cc(O)ccc2O)cc1,-9,·,?,-90%,-5%,?
CCCOc1ccc(CC2C(=O)Nc3ccc(Br)cc32)cc1 (stereo not given),·,?,11µM*,-95%,·,-24%
O=C(/C=C/c1ccc(F)cc1)c1cc(Br)ccc1O,-6,i,-20%,-32%,2%,18%
Cc1cccc(C2=NN(c3ccccc3)[C@@H](C(=O)N3CCOC3=O)[C@@H]2c2ccc(Cl)cc2)c1,23,·,?,-21%,11%,7%
O=C(NCCCc1nc2ccccc2n1Cc1ccc(F)cc1)C1CCCCC1,·,?,13µM*,-53%,·,-39%
